Assay outcomes from PubChem BioAssay.
C-LANA FP = inhibitors of KSHV LANA C-terminal domain DNA binding. inhibition, % at 9 µM. MBP-C-LANA/FAM-LBS DNA binding, fluorescence polarization. hit rate 0.078% among 340,000. AID 504423;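 active = highest replicate inhibition at or above 60% at 9 µM, even if other replicates fall short; inactive = all replicates below 60% inhibition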;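 also: 0% = neutral control wells and 100% = 4 µM acridine orange control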
LANA-H2A inh = blocks KSHV LANA binding to histone H2A/H2B; cell-free LANA-H2A/H2B peptide, fluorescence polarization; inhibition, % (test concentration not listed); hit rate 0.6% among 320,000; AID 2629; in the data active = inhibition mostly above about 10%, no sharp cut-off; inactive = mostly below about 6.7%
GLD-1 TGE inh = GLD-1-TGE RNA interaction inhibition (C. elegans); AID 2280; purified GLD-1 + fluorescein TGE RNA, fluorescence polarization; inhibition, % at 5.96 µM; Q17339; hit rate 0.44% among 320,000;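 active = percent inhibition above a per-plate cutoff, the plate mean of test compounds plus 3 SD, cut at about 30% in these data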;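 also: 0% = DMSO wells with GLD-1 and probe and 100% = wells lacking GLD-1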
Keap1-Nrf2 PPI = Keap1-Nrf2 (human) interaction inhibition. Q14145. Keap1 Kelch-Nrf2 peptide fluorescence polarization, 1536-well. inhibition, % at 9.4 µM. hit rate 0.15% among 340,000. AID 504523; in the data active = inhibition above about 12%;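 also: human Keap1 Kelch domain with fluorescein labeled Nrf2 9mer peptide probe; 0% = neutral control wells and 100% = peptide positive control; higher means more block of Keap1 binding to Nrf2 peptide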
E coli Lon inh = E. coli protease La inhibition | inhibition, % at 7.94 µM | hit rate 0.42% among 360,000 | AID 602123 | purified E. coli Lon protease, fluorescence polarization; in the data active = inhibition above about 13%, passing the limit was not always enough;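 also: 0% = enzyme with probe and DMSO and 100% = no enzyme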
EBV gp42 inh = blocks Epstein-Barr virus glycoprotein 42 binding. inhibition, % (tested at 21.74 µM). Fluorescence polarization binding assay, mP read-out. AID 1085. Q1HVG2. hit rate 0.42% among 220,000; in the data active = inhibition above about 50%
The depositor's hits bear a star; nt = no result given; + = active, no number. Only some compounds are listed: those with a hit (about 1.5% of all), similar ones and a draw of the others.

SMILES	C-LANA FP	LANA-H2A inh	GLD-1 TGE inh	Keap1-Nrf2 PPI	E coli Lon inh	EBV gp42 inh
COC(=O)c1cc(C(=O)c2ccc(Cl)cc2)n2c(=O)/c(=C\N(C)C)sc12	-1.4	6.6	3.7	-7.7	4.2	61.6*
Cc1ccccc1C(=O)N1CCN(S(=O)(=O)c2cccs2)CC1	-0.7	5.4	1.9	-2.5	3.4	nt
COc1cc(CNc2ccccc2)c([N+](=O)[O-])cc1OC	0.0	0.7	5.1	-1.9	0.5	nt
CC(C)C[C@H]1COc2cccc(N3CCSCC3)c2S(=O)(=O)N1	nt	nt	nt	nt	-2.6	nt
N=C1S/C(=C\c2ccc(-c3cccc(Cl)c3)o2)C(=O)N1c1nccs1	0.8	nt	-6.5	-5.1	-41.0	75.7*
COc1ccc(OC)c(NC(=O)Nc2nnc([C@H]3C[C@H](O)[C@@H](CO)O3)s2)c1	nt	nt	nt	nt	-8.4	nt
CCCCNC(=O)C1(C)CCC(=O)N1CCc1c[nH]c2ccccc12 (stereo unspecified)	nt	nt	nt	nt	-17.5	nt
O=C(NCC1CCCO1)c1cc(-c2ccco2)nc2ccccc12 (stereo unspecified)	4.3	9.1	39.2*	1.5	11.8	-4.2
CC1(C(=O)N2CCN(c3ccc([N+](=O)[O-])cc3)CC2)CC1(Cl)Cl (stereo unspecified)	-1.4	0.0	64.1*	-5.7	-1.9	nt
O=C(NCC1CC1)c1cccc2c1C(=O)c1ccc(N3CCCC3)cc1S2(=O)=O	17.6	-6.9	43.6*	-2.1	-18.4	nt
CC1=C[C@H]2OC(=O)[C@@H](C)[C@H]2C[C@@H]2[C@H]1C[C@@H](O)[C@@]2(C)O	0.7	-2.3	114.4*	-0.6	-1.8	-7.9
Cc1ccccc1NC(=O)Cc1nc(COC(=O)C(C)C)cs1	-3.2	-1.5	2.8	-3.2	-3.4	nt
CCN(C[C@H]1N[C@@](Cc2ccccc2)(C(=O)OC)[C@H]2C(=O)N(Cc3ccccc3)C(=O)[C@@H]12)C(=O)COc1ccccc1	2.6	+	-1.9	-4.4	2.2	nt
CC1(C)NC(C(=O)O)Cc2c1[nH]c1ccccc21 (stereo unspecified)	0.4	7.0*	-1.5	-0.8	-3.6	-13.4
COc1cccc(-c2nc3nc(C)cc(C)n3c2Nc2c(C)cccc2C)c1	nt	nt	nt	nt	-40.7	nt
Cn1nc(CC(=O)Nc2cccnc2N2CCOCC2)c2ccccc2c1=O	nt	38.5*	3.5	nt	nt	nt
O=C(NCc1ccccc1Cl)c1ccc2sc([C@@H]3O[C@H](CO)[C@H](O)[C@H](O)[C@H]3O)nc2c1	nt	nt	nt	nt	-4.2	nt
CCCCC1=CC2=C(c3ccco3)C(=O)C(C)(OC(=O)c3ccc(OC)cc3)C(=O)C2=CN1C1CCCCC1 (stereo unspecified)	1.1	5.6	39.4*	5.5	13.6	10.4
Cc1nn(-c2ccccc2)c2c1C(c1ccc(O)c(O)c1)N1C(=N2)C(Nc2ccccc2)=Nc2ccccc21 (stereo unspecified)	2.1	3.4	94.9*	-4.1	3.0	84.9*
Oc1ccc(C=Nc2ccc3ncccc3c2)c(O)c1	nt	-8.3	2.2	nt	nt	-10.7
CCOc1ccc(-n2c(=O)c3sccc3n(CC(=O)NC3CCCCC3)c2=O)cc1	-2.0	28.6*	-9.9	1.1	5.7	nt
Cc1ccc(NC2=C([N+](=O)[O-])CS(=O)(=O)C2)cc1	0.3	27.9*	3.7	-2.8	-2.5	-29.4
Cc1ccc2cc(/C=C3\N=C(c4ccccc4)OC3=O)c(N3CCOCC3)nc2c1	nt	-15.6	0.2	nt	nt	157.5*
Cc1ccc(F)c(S(=O)(=O)NC(=O)C2(C)CCN2C(=O)CC(c2ccccc2)c2ccccc2)c1 (stereo unspecified)	nt	nt	nt	nt	4.4	nt
CCN(CC(=O)Nc1c(F)cccc1F)C(=O)CCc1ccc(OC)cc1	0.5	0.6	0.7	-6.0	7.9	-13.5
SMILES	C-LANA FP	LANA-H2A inh	GLD-1 TGE inh	Keap1-Nrf2 PPI	E coli Lon inh	EBV gp42 inh
Cc1cc(Cl)ccc1-c1cc2nc(NCCCN(C)C)n(C)c(=O)c2s1	nt	nt	nt	nt	4.2	nt
O=C(N=Nc1c(O)[nH]c2ccc([N+](=O)[O-])cc12)c1cc(-c2ccccc2Cl)nc2ccccc12	1.4	-3.8	-3.1	-0.1	-3.7	72.9*
Cc1cc(S(=O)(=O)N2CCOCC2)ccc1OCC(=O)NCC1CCCO1 (stereo unspecified)	-0.1	-0.9	0.0	-0.9	1.8	nt
C[C@@H]1CN([C@H](C)CO)C(=O)c2cc(NC(=O)Nc3ccc4c(c3)OCO4)ccc2O[C@H]1CN(C)Cc1ccncc1	-2.0	+	1.4	-0.6	-3.2	nt
COc1ccc(N2C(=O)CSC2c2ccccc2[N+](=O)[O-])cc1 (stereo unspecified)	1.7	+	-4.7	-1.4	2.8	-6.6
CCc1ccc(C(O)c2ncc(-c3ccccc3C(F)(F)F)[nH]2)cc1 (stereo unspecified)	nt	nt	nt	nt	-7.6	nt
O=C(c1ccc[nH]1)N1O[C@@H]2C=C[C@H]1C2	0.4	nt	nt	-2.6	-0.5	nt
CC1=C(C(N)=O)C(c2ccccc2F)n2nc(CCCO)nc2N1 (stereo unspecified)	-1.5	-1.3	6.9	-5.5	8.5	nt
Cc1ccc(N2C(=O)[C@@H]3[C@H](C2=O)C2c4ccccc4C=CN2[C@@H]3C(=O)c2ccco2)cc1 (stereo partly specified)	3.0	nt	nt	-6.5	9.1	53.8*
COc1ccccc1NS(=O)(=O)c1cccc(C(=O)N2CC(C)OC(C)C2)c1 (stereo unspecified)	0.8	-2.0	5.1	-3.7	-2.6	nt
CCC(=O)N(Cc1cc2ccc(C)cc2n2nnnc12)C1CCCCC1	1.5	14.1	8.4	-0.6	-3.2	-20.0
Cc1ccnc(N2C(=O)c3ccccc3C2=O)c1	0.1	-1.1	-1.8	-6.0	7.5	nt
CCC(C)[C@H](NC(=O)C1CC(=O)N(c2ccc3c(c2)OCO3)C1)C(=O)NC1CCCCC1 (stereo partly specified)	0.1	2.2	38.0*	-6.4	5.1	nt
Cn1cc(Cl)c(C(=O)Nc2nc3ccc([N+](=O)[O-])cc3s2)n1	0.7	1.5	1.4	2.3	-2.0	66.6*
O=C1NC(=Nc2ccc(Cl)cc2)/C(=C/c2ccco2)S1	-1.0	7.0	5.2	-2.0	-7.3	61.7*
CC1(C)S[C@@H]2[C@H](NC(=O)[C@H](N)c3ccccc3)C(=O)N2[C@H]1C(=O)O	7.5	1.5	2.8	-1.0	5.4	5.6
O=C(COc1ccc(F)cc1Br)N1CCN(S(=O)(=O)/C=C/c2ccccc2)CC1	-0.7	87.3*	2.9	0.5	-4.4	-15.1
O=C(CSc1ccc(C(F)(F)F)cc1[N+](=O)[O-])Nc1ccccc1	0.9	2.7	-6.1	-5.2	36.7*	10.7
COCCCN1C(=O)c2ccc(C(=O)Nc3ccccc3OC)cc2C1=O	1.3	1.6	5.3	-3.4	7.8	-14.2
c1ccc2c(c1)CCCN2Cc1nnnn1C1CCCC1	0.1	4.8	53.0*	-2.8	-4.7	-8.5
COc1cccc(C(=O)N2CCN(C(=O)C3CC3)CC2)c1	-0.4	nt	nt	-4.3	2.2	nt
O=C(c1cc(Cl)nc2ccccc12)N1CCN(Cc2ccc3c(c2)OCO3)CC1	1.8	20.8*	3.9	-5.4	-7.7	nt
